According to PubChem BioAssay:

system: Sam68 (KHDRBS1); test: Sam68 small-molecule binders, primary screen, biochemical, small-molecule microarray, 635 nm fluorescence (AID 1125); conditions: small-molecule microarray binding, higher = more signal;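 further: score merges 667 nm channel intensity with signal to noise over triplicate slides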

Point of comparison: `CC(C)(C)N1C(=O)[C@H]2[C@H]3[C@H](O)[C@H](O)CC(=NNC(=O)OCc4ccccc4)[C@H]3CC[C@H]2C1=O`, composite z-score 1.1. Against it:
- CON=C(C)CCN1CCCCc2nc(C)c(C)cc21 — lower, 0.119
- CCOC(=O)[C@H](Cc1ccccc1)NC(=O)CCC1CC(OC(=O)NCc2cccc3ccccc23)CC2(CCCC(COC(=O)NCC3CCCCC3)O2)O1 (stereo partly drawn) — higher, 1.18
- CO[C@H]1COC(=O)CCC[C@H](C)[C@@H](OC)COC(=O)CC=C[C@@H]1C — lower, 0.113
- C[C@H]1C=CCC(=O)OC[C@H](C)C(=O)N2CCC[C@H]2C(=O)OC1 — lower, -0.374
- CC(=O)OC[C@H]1O[C@H](CCON=C(C)C)C=C[C@@H]1OC(C)=O — lower, -0.406
- CC(C)[C@@H](OCc1ccccc1)[C@H](C)C=NO[C@@H](C)c1cn([C@H](CO)Cc2ccccc2)nn1 — lower, 0.706
- O=C1C2=CC[C@H]3C(=O)N(C4CCCCC4)C(=O)[C@H]3[C@H]2[C@H](O)[C@@H]2O[C@H]12 — lower, -2.02
- CC(C)(C)N1C(=O)[C@H]2[C@H]3[C@H](O)[C@H](O)CC(=NNC(=O)OCc4ccccc4)[C@@H]3CC[C@H]2C1=O — lower, 0.692
- O=C1C2=CC[C@H]3C(=O)N(C[C@@H]4CCCO4)C(=O)[C@H]3[C@H]2[C@H](O)[C@@H]2O[C@H]12 — lower, 0.244
- CO[C@@H]1C=CCC(=O)N[C@@H](C)C(=O)OC[C@@H](NS(=O)(=O)c2ccc(C)cc2)[C@H](C)C=CCC(=O)OC[C@H]1C — lower, -0.583
- C[C@@H]1CC[C@@H](C(=O)O)N[C@H]1c1cccc(N2CCOCC2)c1 — lower, 0.225
- CO[C@@H]1COC(=O)[C@@H]2CCCN2C(=O)[C@@H](C)COC(=O)CCC[C@H]1C — higher, 1.27
